# Rows were chosen to be rich in hits. Some 2% of all compounds tested hit in one or more screens of this group.
# Yp Topo-I inh – inhibitors of Yersinia pestis topoisomerase I; Y. pestis Topo-I cleavage product accumulation, plate reader; activity, % at 10 µM; actives 0.064% (n = 360,000); AID 504884; in the data active means activity above about 50%, passing the limit was not always enough; inconclusive means no clear call, values can overlap the other calls
# PrP 5UTR inh – suppresses PrP 5' UTR mRNA reporter expression; cell-based PrP 5' UTR mRNA reporter, plate reader; actives 0.35% (n = 340,000); inhibition, % (test concentration not listed); in the data active means inhibition above about 52%; further: 0 = median of the neutral control wells
# CCHFV vOTU inh – blocks the CCHF virus ovarian tumor domain protease; AID 651958; actives 0.55% (n = 370,000); CCHFV vOTU protease, Pep-AMC fluorescence; inhibition, % at 11.5 µM; in the data active means inhibition above about 30%; further: 0% = vehicle wells with enzyme and 100% = no enzyme wells
# PrPC TRFRET – inhibitors of human cell surface prion protein PrPC; TR-FRET read-out; inhibition, % at 13.8 µM; actives 0.43% (n = 370,000); AID 720596; in the data active means inhibition above about 24%; further: 0% = median of the test wells and 100% = reference compound wells
# PfHsp40 yeast – compounds rescuing yeast from Plasmodium falciparum HSP40 toxicity; S. cerevisiae expressing PfHsp40, growth rescue, ATP luminescence; growth rescue, % at 12.5 µM; actives 0.68% (n = 340,000); in the data active means growth rescue above about 28%, passing the limit was not always enough; inconclusive means no clear call, values can overlap the other calls;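 further: yeast W303a lacking pdr1 and pdr3 grown in galactose medium; growth measured after three days at 30 °C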
# BJeLR lethal – BJeLR cell viability loss | BJeLR (HRASV12) viability, CellTiter-Glo ATP luminescence, 48 h | inhibition, % (test concentration not listed) | actives 0.17% (n = 300,000) | AID 1554; in the data active means inhibition above about 50%; inconclusive means no clear call, values can overlap the other calls
# PrP 5UTR single – prion 5' UTR mRNA inhibition, cherry-pick retest; shares compounds with PrP 5UTR inh; cell-based prion protein 5' UTR reporter, plate reader; inhibition, % at 2.5 µM; actives 48% (n = 1,100); in the data active means inhibition above about 54%; inconclusive means no clear call, values can overlap the other calls
# * = called active by the depositor; ? = inconclusive; . = no result shown.
SMILES,Yp Topo-I inh,PrP 5UTR inh,CCHFV vOTU inh,PrPC TRFRET,PfHsp40 yeast,BJeLR lethal,PrP 5UTR single
COc1ccc(S[C@]2(C(=O)N3CCCC3)CC(=O)N(C(=O)Nc3ccc(C)c(Cl)c3)[C@@H]2c2ccc(OC)cc2)cc1,.,.,3,2,.,.,.
O=C(Nc1nc2cc3c(cc2s1)OCO3)C1=COCCO1,-13,70*,22,-4,0,21,64*
Cc1ccc(NC(=O)[C@H]2CC(=O)O[C@@H]2c2ccccc2)cc1C,.,.,4,-4,.,.,.
CC(=O)CC[C@@H]1CC[C@]2(CCCN(S(=O)(=O)c3ccccc3)C2)O1,.,.,1,4,.,.,.
C[C@H](CO)N1C[C@H](C)[C@@H](CN(C)C(=O)Nc2cccc(F)c2)OCc2cn(nn2)CCCC1=O,.,.,-6,2,.,.,.
COc1cccc(C(=O)N[C@H](C(=O)N2CCC[C@H]2C(=O)NCc2ccccc2)C2CCCCC2)c1,.,.,8,-8,.,.,.
Cc1conc1NC(c1cccs1)c1ccc2cccnc2c1O (stereo not given),.,.,.,.,.,2,.
CCc1nnc(NS(=O)(=O)c2ccc(NC(=O)/C=C/C(=O)O)cc2)s1,-11,-7,-11,3,1,-8,.
COC(=O)c1cc2c(c3c4ccccc4n(S(=O)(=O)c4ccccc4)c13)C(=O)N(Cc1ccc(N(C)C)cc1)C2,.,.,9,13,.,.,.
Cc1c(N(C)CS(=O)(=O)O)c(=O)n(-c2ccccc2)n1C,-1,58*,11,-2,-1,.,-26
CCC1=Nc2cc(C(=O)NCc3ccco3)ccc2Sc2ccc(C)cc21,34,69*,14,3,2,62*,86*
CC(C)Cn1c(-c2cccc(S(=O)(=O)N3CCOCC3)c2)n[nH]c1=S,0,77*,4,8,1,.,-18
Cc1ccc(C(=O)Nc2ncc(Cc3ccc(SC(F)F)cc3)s2)cc1,-11,62*,-15,5,-1,24,89*
COc1ccc2cc3c(N)nn(C(=O)c4ccccc4Cl)c3nc2c1,12,58*,6,-13,0,-2,47
CCCn1c(CCNC(=O)c2cccs2)nc2ccccc21,3,-2,-3,0,-1,2,.
Nc1ccc(-c2cc3ccccc3c(=O)o2)cc1,-12,70*,22,-10,7,.,68*
CCOc1ccc(C(=O)O/N=C(\N)c2ccccn2)cc1,-7,84*,3,-3,-7,3,92*
CCCS(=O)(=O)N1CCCC(C(=O)NC2CCCC(C)C2C)C1 (stereo not given),-3,86*,3,2,-1,-7,-13
Nc1nc2c(ncn2[C@@H]2O[C@H](C(=O)N[C@@H](Cc3ccccc3)C(=O)NCc3ccc4c(c3)OCO4)[C@@H](O)[C@H]2O)c(=O)[nH]1,.,.,0,-5,.,.,.
Cc1ccc(C2(SCC(N)C(=O)O)c3ccccc3-c3ccccc32)cc1 (stereo not given),5,89*,9,6,0,.,-9
COC(=O)c1cc(C(=O)N2CCN(c3cccc(Cl)c3)CC2)cc([N+](=O)[O-])c1,10,62*,-10,-5,3,25,87*
CCOc1ccc(C(=O)c2cc([N+](=O)[O-])ccc2N2CCOCC2)cc1,5,58*,0,-3,1,53*,72*
CCCCC[C@@H](C)N1C[C@H](COCc2ccccc2)Oc2cc(N3CC[C@@H](N(C)C)C3)ccc2S1(=O)=O,.,.,15,5,.,.,.
COc1nc(OC)nc(N2CCC(C(=O)NCc3cccc(OC)c3OC)CC2)n1,.,.,-1,5,.,.,.
N#CNC(=Nc1cccc(F)c1)SCc1cccc(F)c1,1,-10,-2,17,-1,1,.
SMILES,Yp Topo-I inh,PrP 5UTR inh,CCHFV vOTU inh,PrPC TRFRET,PfHsp40 yeast,BJeLR lethal,PrP 5UTR single
c1cc2c(cc1C1=NNC(=NC3CC3)SC1)OCCO2,4,91*,5,-5,-2,49,91*
O=C(Nc1ccc(-c2nc3ccccc3s2)cc1)C1=COCCO1,-9,73*,-4,-6,-1,13,66*
CC(C)C[C@H]1CNC(=S)N1CC1CCCN1C[C@H](Cc1ccc(O)cc1)N1C[C@H](Cc2ccccc2)N(CC2CCCCC2)C1=S (stereo not given in full),14,67*,8,-5,1,.,-3
COc1ccc(C(=O)Nc2ccccc2C(=O)NC(Cc2ccc(O)cc2)C(=O)NNC(=O)c2ccccc2Cl)cc1 (stereo not given),16,-20,-11,2,0,0,.
C=CCc1ccc(OCC(O)CN2CCCCC2)c(OC)c1 (stereo not given),-8,-23,0,2,0,-2,.
c1ccc(Cn2nnnc2C(c2cccs2)N2CCc3ccccc3C2)cc1 (stereo not given),39,-17,.,.,1,1,.
COc1cc2c(c(OC)c1OC)-c1ccc(O)c(=O)cc1C(NC(C)=O)CC2 (stereo not given),5,63*,-13,-12,0,57*,86*
COc1cc(OC)cc(C(C)c2ccc(-c3ccccc3)cc2)c1 (stereo not given),.,.,.,0,.,.,.
COc1ccc2c(c1)C(C)=CC(C)(C)N2S(=O)(=O)c1ccc(NC(C)=O)cc1,30,73*,0,9,1,47,41
COc1ccc(CN2CCN(c3ccc(F)cc3)CC2)c(OC)c1OC,-5,-25,0,-3,0,9,.
O=C(C1CCCN1S(=O)(=O)c1cccc([N+](=O)[O-])c1)N1CCN(c2ccccc2)CC1 (stereo not given),.,.,5,-14,.,.,.
COc1cc2c(c(OC)c1OC)-c1ccc(SC)c(=O)cc1C(NC(=O)c1ccccc1)CC2 (stereo not given),16,56*,4,-3,-2,.,83*
Cc1ccc2nc3sc(C(=O)N4CCOCC4)c(N)c3cc2c1,6,86*,-3,-4,-1,1,69*
CC(Sc1ccc2c(c1)OCCO2)C(=O)Nc1ccc2c(c1)OCO2 (stereo not given),-3,-10,10,7,0,-2,.
Cc1cnc(NC(=O)c2ccc3c(c2)OCCO3)s1,1,81*,-3,16,0,.,73*
Cc1ccc(C(=O)/C=C/Nc2ccccn2)cc1,-4,76*,-6,3,0,6,62*
Cc1nn(CCC(=O)O)c2nc(-c3cccnc3)cc(C(F)(F)F)c12,-7,0,-16,-3,-1,5,.
CC1CC1C(=O)N1CCC(Oc2cccnc2)CC1 (stereo not given),.,.,3,-1,.,.,.
O=C1CC(c2ccccc2)c2ccccc21 (stereo not given),-12,-25,-14,-2,0,-3,.
CCN(CC)C(=O)c1ccc(NC(=O)c2cccc(C(F)(F)F)c2)cc1,-9,78*,3,-6,-1,14,-12
CCOC(=O)c1c(C)[nH]c(C2=NNC(=NC3CC3)SC2)c1C,10,71*,.,.,0,1,54*

# Compound activity (PubChem)
